Assay [1] has as its target Serine/threonine-protein kinase PAK 6 (Homo sapiens) (UniProt Q9NQU5). Conditions: at 1 µM.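 Further: values are mean percent inhibition of PAK6 kinase.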
The test system of assay [2] is Tyrosine-protein kinase ABL1 (Homo sapiens), P00519 [E255K]. Particulars: at 0.1 µM.
Assay [3] has the same test system. Conditions: at 1 µM.
The subject of assay [4] is Tyrosine-protein kinase ABL1 (Homo sapiens), P00519 [H396P]. Particulars: at 0.1 µM.
The test system is the same in assay [5]. Particulars: at 1 µM.
For assay [6], the system named is Tyrosine-protein kinase ABL1 (Homo sapiens), P00519 [M351T]. Conditions: at 0.1 µM.
Assay [7] has the same test system. Conditions: at 1 µM.
The test system of assay [8] is Tyrosine-protein kinase ABL1 (Homo sapiens), P00519 [Q252H]. Conditions: at 0.1 µM.
The test system is the same in assay [9]. Particulars: at 1 µM.
For assay [10], the system named is Tyrosine-protein kinase ABL1 (Homo sapiens), P00519 [T315I]. Particulars: at 0.1 µM.
Assay [11] shares this test system. Particulars: at 1 µM.
The subject of assay [12] is Tyrosine-protein kinase ABL1 (Homo sapiens), P00519 [Y253F]. Conditions: at 0.1 µM.
Assay [13] shares this test system. Conditions: at 1 µM.
Assay [14] has as its target Tyrosine-protein kinase ABL1 (Homo sapiens) (UniProt P00519). Particulars: at 0.1 µM.
For assay [15] the target is unchanged. Particulars: at 1 µM.
Assay [16] has as its target ALK tyrosine kinase receptor (Homo sapiens) (UniProt Q9UM73). Particulars: at 0.1 µM.
Assay [17] shares this target. Particulars: at 1 µM.
For assay [18], the target named is Tyrosine-protein kinase ABL2 (Homo sapiens) (UniProt P42684). Particulars: at 0.1 µM.
For assay [19] the target is unchanged. Conditions: at 1 µM.
Assay [20] deals with Tyrosine-protein kinase receptor UFO (Homo sapiens) (UniProt P30530). Particulars: at 0.1 µM.

Molecules are shown by their SMILES.

Chain of Tyrosine-protein kinase receptor UFO (Homo sapiens) (P30530 whole entry): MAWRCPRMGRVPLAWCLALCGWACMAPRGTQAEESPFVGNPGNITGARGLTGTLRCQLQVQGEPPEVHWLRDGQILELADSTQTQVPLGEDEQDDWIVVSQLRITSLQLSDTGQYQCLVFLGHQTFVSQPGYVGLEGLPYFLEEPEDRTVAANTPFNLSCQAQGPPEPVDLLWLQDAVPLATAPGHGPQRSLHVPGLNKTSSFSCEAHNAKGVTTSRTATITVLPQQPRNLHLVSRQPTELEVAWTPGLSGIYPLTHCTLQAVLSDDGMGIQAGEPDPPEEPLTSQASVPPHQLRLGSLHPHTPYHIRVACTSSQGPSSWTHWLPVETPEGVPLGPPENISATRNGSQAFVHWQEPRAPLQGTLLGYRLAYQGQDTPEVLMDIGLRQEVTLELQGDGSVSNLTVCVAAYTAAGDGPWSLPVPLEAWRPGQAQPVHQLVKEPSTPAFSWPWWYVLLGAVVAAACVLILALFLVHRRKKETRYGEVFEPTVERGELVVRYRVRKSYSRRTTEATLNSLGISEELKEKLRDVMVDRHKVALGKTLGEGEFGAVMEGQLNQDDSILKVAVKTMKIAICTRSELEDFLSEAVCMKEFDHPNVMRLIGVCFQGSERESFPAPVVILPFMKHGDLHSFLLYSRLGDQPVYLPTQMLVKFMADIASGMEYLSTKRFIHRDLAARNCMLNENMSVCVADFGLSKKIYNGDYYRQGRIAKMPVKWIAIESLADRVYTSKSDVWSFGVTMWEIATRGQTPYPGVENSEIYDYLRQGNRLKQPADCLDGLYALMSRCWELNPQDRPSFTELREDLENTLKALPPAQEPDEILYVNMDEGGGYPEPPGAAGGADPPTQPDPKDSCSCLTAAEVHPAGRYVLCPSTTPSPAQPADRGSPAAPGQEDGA
Chain of ALK tyrosine kinase receptor (Homo sapiens) (Q9UM73 19-1620 limits assumed): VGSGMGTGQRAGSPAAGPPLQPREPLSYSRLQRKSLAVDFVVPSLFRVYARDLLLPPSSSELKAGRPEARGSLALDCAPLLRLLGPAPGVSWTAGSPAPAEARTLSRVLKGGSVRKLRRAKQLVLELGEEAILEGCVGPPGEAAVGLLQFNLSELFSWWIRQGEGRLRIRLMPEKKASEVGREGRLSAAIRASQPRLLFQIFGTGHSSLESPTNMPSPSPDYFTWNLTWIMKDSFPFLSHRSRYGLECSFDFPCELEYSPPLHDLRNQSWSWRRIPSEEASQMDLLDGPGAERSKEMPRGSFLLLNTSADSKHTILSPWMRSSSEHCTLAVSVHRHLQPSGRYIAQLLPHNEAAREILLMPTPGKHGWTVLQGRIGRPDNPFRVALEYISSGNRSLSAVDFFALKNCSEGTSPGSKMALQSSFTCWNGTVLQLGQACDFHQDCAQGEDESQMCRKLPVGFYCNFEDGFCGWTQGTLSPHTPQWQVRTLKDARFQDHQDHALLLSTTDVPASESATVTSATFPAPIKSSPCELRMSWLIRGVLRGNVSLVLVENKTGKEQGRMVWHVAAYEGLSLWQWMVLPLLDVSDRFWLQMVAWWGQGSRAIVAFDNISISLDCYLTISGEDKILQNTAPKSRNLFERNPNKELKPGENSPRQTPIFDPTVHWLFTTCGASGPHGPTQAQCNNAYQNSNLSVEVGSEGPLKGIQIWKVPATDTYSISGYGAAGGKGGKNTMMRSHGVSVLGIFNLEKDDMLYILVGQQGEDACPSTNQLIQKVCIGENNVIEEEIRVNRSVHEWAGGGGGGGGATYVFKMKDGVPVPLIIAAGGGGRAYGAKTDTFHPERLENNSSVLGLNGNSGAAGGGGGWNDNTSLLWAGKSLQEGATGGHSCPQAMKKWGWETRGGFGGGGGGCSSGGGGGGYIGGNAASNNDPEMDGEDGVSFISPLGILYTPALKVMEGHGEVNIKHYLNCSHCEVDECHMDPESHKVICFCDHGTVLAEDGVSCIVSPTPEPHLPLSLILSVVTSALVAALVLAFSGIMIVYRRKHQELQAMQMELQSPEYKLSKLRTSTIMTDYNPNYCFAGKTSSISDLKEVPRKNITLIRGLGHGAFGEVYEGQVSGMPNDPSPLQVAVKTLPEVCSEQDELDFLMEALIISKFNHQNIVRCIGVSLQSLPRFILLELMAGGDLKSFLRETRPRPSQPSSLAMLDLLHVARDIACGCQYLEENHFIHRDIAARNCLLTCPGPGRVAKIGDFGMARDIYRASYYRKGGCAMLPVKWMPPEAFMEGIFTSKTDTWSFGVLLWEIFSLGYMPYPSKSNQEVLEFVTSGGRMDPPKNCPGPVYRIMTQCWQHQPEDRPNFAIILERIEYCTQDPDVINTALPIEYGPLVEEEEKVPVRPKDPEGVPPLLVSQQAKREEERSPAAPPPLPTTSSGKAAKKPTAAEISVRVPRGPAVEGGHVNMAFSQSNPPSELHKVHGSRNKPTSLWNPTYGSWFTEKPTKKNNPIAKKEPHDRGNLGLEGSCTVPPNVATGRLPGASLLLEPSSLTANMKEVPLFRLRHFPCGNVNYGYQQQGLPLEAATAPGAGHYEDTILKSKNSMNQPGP
Chain of Serine/threonine-protein kinase PAK 6 (Homo sapiens) (Q9NQU5 whole entry, looked up): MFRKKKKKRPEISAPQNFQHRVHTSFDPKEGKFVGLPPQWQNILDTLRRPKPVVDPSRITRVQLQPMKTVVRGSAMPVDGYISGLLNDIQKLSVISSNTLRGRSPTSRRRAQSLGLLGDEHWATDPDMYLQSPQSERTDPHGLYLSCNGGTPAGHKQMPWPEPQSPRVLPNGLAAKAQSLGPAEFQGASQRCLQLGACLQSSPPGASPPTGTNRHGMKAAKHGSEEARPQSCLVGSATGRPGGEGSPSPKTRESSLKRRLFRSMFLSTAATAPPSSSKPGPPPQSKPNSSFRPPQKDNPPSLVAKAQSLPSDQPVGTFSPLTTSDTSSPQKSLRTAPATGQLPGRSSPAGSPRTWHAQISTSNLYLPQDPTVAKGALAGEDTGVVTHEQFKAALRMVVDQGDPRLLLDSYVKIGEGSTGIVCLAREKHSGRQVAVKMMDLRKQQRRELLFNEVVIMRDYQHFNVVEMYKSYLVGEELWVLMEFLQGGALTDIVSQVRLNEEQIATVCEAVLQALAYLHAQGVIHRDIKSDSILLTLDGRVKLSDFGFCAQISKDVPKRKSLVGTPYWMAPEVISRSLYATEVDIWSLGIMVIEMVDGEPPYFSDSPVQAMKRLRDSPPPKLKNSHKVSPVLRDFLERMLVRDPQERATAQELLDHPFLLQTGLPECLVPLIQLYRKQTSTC
Chain of Tyrosine-protein kinase ABL2 (Homo sapiens) (P42684 whole entry): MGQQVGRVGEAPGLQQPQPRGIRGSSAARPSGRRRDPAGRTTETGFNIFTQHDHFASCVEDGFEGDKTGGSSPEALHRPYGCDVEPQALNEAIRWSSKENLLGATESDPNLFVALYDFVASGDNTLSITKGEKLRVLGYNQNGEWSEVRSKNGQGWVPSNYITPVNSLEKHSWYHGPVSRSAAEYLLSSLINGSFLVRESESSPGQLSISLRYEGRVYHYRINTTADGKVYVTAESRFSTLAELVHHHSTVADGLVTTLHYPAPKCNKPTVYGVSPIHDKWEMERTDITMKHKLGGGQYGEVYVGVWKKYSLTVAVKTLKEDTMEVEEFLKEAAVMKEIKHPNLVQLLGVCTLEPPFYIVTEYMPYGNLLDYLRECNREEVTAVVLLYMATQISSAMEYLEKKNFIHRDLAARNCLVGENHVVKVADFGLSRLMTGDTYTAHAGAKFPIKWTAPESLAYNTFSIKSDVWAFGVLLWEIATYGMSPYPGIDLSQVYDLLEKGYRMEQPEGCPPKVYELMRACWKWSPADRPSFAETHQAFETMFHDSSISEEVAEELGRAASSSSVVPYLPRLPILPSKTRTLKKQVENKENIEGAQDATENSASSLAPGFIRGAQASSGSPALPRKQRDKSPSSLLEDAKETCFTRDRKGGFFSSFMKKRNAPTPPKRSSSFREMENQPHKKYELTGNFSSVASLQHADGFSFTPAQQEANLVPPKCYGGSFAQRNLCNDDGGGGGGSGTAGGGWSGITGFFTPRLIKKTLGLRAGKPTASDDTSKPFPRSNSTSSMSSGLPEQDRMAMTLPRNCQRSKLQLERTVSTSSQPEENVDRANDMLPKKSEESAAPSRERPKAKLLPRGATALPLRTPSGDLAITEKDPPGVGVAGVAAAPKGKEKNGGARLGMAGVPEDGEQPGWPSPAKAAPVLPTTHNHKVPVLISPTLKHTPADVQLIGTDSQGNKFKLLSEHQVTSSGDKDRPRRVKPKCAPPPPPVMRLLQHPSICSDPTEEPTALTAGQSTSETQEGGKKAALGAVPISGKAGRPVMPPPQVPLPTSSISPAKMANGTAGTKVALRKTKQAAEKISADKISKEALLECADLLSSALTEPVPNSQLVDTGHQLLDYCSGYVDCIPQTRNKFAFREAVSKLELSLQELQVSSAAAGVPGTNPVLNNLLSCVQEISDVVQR

As a reminder, the inhibition is the relative decrease from the control value, in per cent. For `CCS(=O)(=O)c1ccc(OC)c(Nc2nccc(N(C)c3ccc4c(C)n[nH]c4c3)n2)c1`, the inhibition in assay [1] was -6.63%; in [2], 50.5%; in assay [3] it was 88.7%; in assay [4] it was 61.1%; in assay [5], 90.5%; in assay [6], 54%. Also, the inhibition in assay [7] was 88.3%; in assay [8], 57.7%; in assay [9] it was 89.6%; in assay [10], 3.83%; in [11], 15%; in assay [12] it was 66.4%. The inhibition in assay [13] was 92.3%; in assay [14], 58%; in [15], 78.5%; in [16] it was 4.29%; in assay [17], 12.4%; in assay [18] it was 42%. Moreover, the inhibition was 73.9% in assay [19] and -6.66% in assay [20].

As to `C[C@@H](Oc1cc(-n2cnc3ccc(OCC4CCN(C)CC4)cc32)sc1C(N)=O)c1ccccc1C(F)(F)F`, the inhibition is -0.65% in assay [1]; -1.19% in [2]; 0.71% in [3]; -1.32% in assay [4]; 1.14% in [5]; 0.4% in assay [6]. Further, the inhibition in assay [7] is 2.58%; in [8], -0.85%; in [9] it was 1.8%; in [10] it was 0.36%; in assay [11], 13.7%; in assay [12], -1.07%. Moreover, the inhibition came to 1.43% in [13]; 0.74% in [14]; 2.7% in assay [15]; 1.57% in assay [16]; 20.8% in [17]; 0.15% in [18]. The results for the inhibition in [19] and in assay [20] were 3.87% and 3.82%, respectively.

As to `NS(=O)(=O)c1ccc(NC=C2C(=O)Nc3ccc4ncsc4c32)cc1`, the inhibition was -1.77% in [1]; 6.89% in assay [2]; 37.9% in assay [3]; 10.9% in [4]; 46.7% in assay [5]; 10.9% in [6]. For the same compound, the inhibition in assay [7] is 50.6%; in assay [8], 14.4%; in assay [9] it was 56.3%; in assay [10] it was 15%; in [11], 61.6%; in [12], 10.6%. The inhibition in assay [13] stood at 48.7%; in assay [14], 7.95%; in assay [15] it was 44.8%; in assay [16] it was 7.33%; in assay [17], 32.2%; in [18], 5.56%. Also, the figures for the inhibition in assay [19] and in [20] were 31.4% and -4.15%, respectively.

Regarding `Cc1ccc2c(-c3ccnc(Nc4cccc(C(F)(F)F)c4)n3)c(-c3ccccc3)nn2n1`, the inhibition is -8.69% in assay [1]; 3.52% in assay [2]; 19.7% in assay [3]; 11.3% in assay [4]; 44.8% in assay [5]; 24.1% in [6]. In addition, the inhibition was 68.2% in assay [7]; 24.2% in [8]; 69.1% in [9]; 6.16% in assay [10]; 20.8% in [11]; 12.2% in [12]. For the same compound, the inhibition was 53.3% in assay [13]; 7.07% in assay [14]; 36.1% in assay [15]; 3.25% in [16]; 3.77% in assay [17]; -9.35% in [18]. Moreover, the inhibition in assay [19] is 33.7%; in [20], -5.69%.

Regarding `Cc1cc(Cl)cc2c1NC(=O)C2=NNc1ccc(S(N)(=O)=O)cc1`, the inhibition is -1.69% in [1]; 1.25% in [2]; 5.11% in [3]; 2.97% in assay [4]; 8.01% in assay [5]; -0.27% in [6]. Also, the inhibition in assay [7] is 6.65%; in assay [8], 4.15%; in assay [9] it was 7.11%; in assay [10] it was 1.38%; in assay [11] it was 4.99%; in assay [12], 3.5%. Further, the inhibition came to 6.19% in assay [13]; 2.11% in [14]; 7.99% in [15]; 0.72% in assay [16]; 1.88% in assay [17]; 3.13% in assay [18]. Further, the values for the inhibition in assay [19] and in [20] were 7.59% and -3.23%, respectively.

`COc1cc2ncn(-c3cc(OCc4ccccc4S(C)(=O)=O)c(C#N)s3)c2cc1OC`: the inhibition is 9.78% in assay [1]; 9.96% in assay [2]; 46.7% in [3]; 12.2% in assay [4]; 49.5% in assay [5]; 9.97% in assay [6]. Moreover, the inhibition in [7] is 49.6%; in [8], 10%; in assay [9] it was 43.9%; in assay [10], 6.41%; in assay [11], 32.6%; in [12], 13.8%. Further, the inhibition in [13] is 48.8%; in assay [14], 9.66%; in assay [15] it was 49%; in assay [16], 4.25%; in assay [17], 9.85%; in assay [18] it was 4.77%. Besides, the inhibition in assay [19] was 18%.

As for `Cc1nc(-c2ccccc2)n2nc(NCCCN3CCOCC3)ncc12`, the inhibition in [1] was -7.1%; in [2] it was 0.22%; in assay [3] it was 2.36%; in [4], 2.5%; in [5], 4.26%; in [6], -1.13%. Further, the inhibition came to 0.73% in [7]; 3.04% in assay [8]; 3.3% in [9]; 2.3% in assay [10]; 7.48% in assay [11]; 1.75% in assay [12]. In addition, the inhibition in assay [13] is 3.67%; in assay [14] it was 5.87%; in assay [15], 5.41%; in [16], 2.79%; in assay [17], 4.11%; in assay [18], 2.85%. Moreover, the inhibition in assay [19] was 4.35%; in assay [20], -1.08%.

Turning to `NS(=O)(=O)c1cccc(Nc2cc(-c3ccc(F)cc3)n[nH]2)c1`, the inhibition is 13% in assay [1]; 1.07% in assay [2]; 8.03% in [3]; 5.72% in [4]; 15.4% in [5]; 2.42% in [6]. The inhibition came out at 19.8% in assay [7]; 4.73% in assay [8]; 18.2% in assay [9]; 1.49% in assay [10]; 9% in assay [11]; 4.2% in assay [12]. The inhibition amounted to 17% in [13]; 3.39% in assay [14]; 12.4% in assay [15]; 1.3% in assay [16]; 2.54% in assay [17]; 3.38% in assay [18]. Moreover, the inhibition in [19] is 9.78%; in [20], -0.57%.

Take `O=C(Nc1ccc(Oc2ccc3[nH]c(NC(=O)c4ccco4)nc3c2)cc1)Nc1cc(C(F)(F)F)ccc1F`: the inhibition is 6.45% in assay [1]; 15.2% in [2]; 67.1% in assay [3]; 60.1% in assay [4]; 92% in assay [5]; 72.4% in assay [6]. The inhibition in assay [7] came out at 93.2%; in assay [8], 68.6%; in [9], 91.6%; in assay [10] it was 76.3%; in assay [11], 94.4%; in assay [12] it was 38%. In addition, the inhibition is 84% in [13]; 27.9% in assay [14]; 72.2% in assay [15]; -1.81% in [16]; 7.58% in assay [17]; 35.6% in assay [18]. In addition, the inhibition turned out to be 66.4% in [19] and 16.1% in assay [20].

`NC(=O)c1cccc(Nc2nccc(Nc3cccc(F)c3)n2)c1`: the inhibition is -5.46% in [1]; 7.73% in assay [2]; 47% in assay [3]; 9.26% in assay [4]; 56.1% in [5]; 9.02% in assay [6]. The inhibition was 57.7% in assay [7]; 9.5% in [8]; 53.9% in [9]; 1.3% in assay [10]; 17.1% in assay [11]; 12.8% in assay [12]. In addition, the inhibition in [13] was 63.8%; in [14] it was 11.6%; in [15], 55.6%; in [16], 0.23%; in [17] it was 10.1%; in assay [18] it was 11.5%. Besides, the inhibition is 51.9% in [19] and -1.82% in [20].

Regarding `Cc1cc(-c2ccccn2)cc(C)c1/C=C/c1cncc(-c2nn[nH]n2)c1`, the inhibition in assay [1] is -5.17%; in [2], -0.88%; in assay [3], 3.22%; in assay [4], 3.18%; in [5] it was 8.77%; in [6] it was 0.81%. In addition, the inhibition in [7] came out at 5.63%; in assay [8] it was 3.34%; in assay [9] it was 9.01%; in assay [10], 0.21%; in assay [11], 1.41%; in assay [12], 0.95%. The inhibition in [13] was found to be 5.04%; in [14], 7.78%; in assay [15], 13%; in [16], 3.44%; in assay [17] it was 5.05%; in assay [18] it was 5.89%. The results for the inhibition in assay [19] and in assay [20] were 20.2% and -5.03%, respectively.

Take `O=C1Nc2ccc(-c3cccnc3)cc2C1=Cc1cc(Br)c(O)c(Br)c1`: the inhibition in assay [1] stood at 7.69%; in [2] it was 3.78%; in assay [3] it was 8.72%; in [4], 3.44%; in assay [5] it was 7.14%; in assay [6], 4.37%. For the same compound, the inhibition was determined as 6.55% in assay [7]; 2.79% in assay [8]; 7.71% in assay [9]; 2.69% in assay [10]; 2.94% in assay [11]; 5.16% in [12]. In addition, the inhibition in assay [13] is 7.7%; in assay [14], 3.97%; in assay [15] it was 8.78%; in assay [16], 4.13%; in [17], 9.22%; in [18], 3.5%. The inhibition in assay [19] was 5.72%; in [20], -3.55%.

As for `Nc1nccc(-c2c(-c3ccc(F)cc3)nn3cc(C(F)(F)F)ccc23)n1`, the inhibition was 5.02% in assay [1]; -2.06% in [2]; -1.18% in assay [3]; 0.65% in assay [4]; -0.33% in assay [5]; 1.15% in assay [6]. The inhibition in assay [7] amounted to 1.14%; in assay [8], 1.06%; in assay [9], 0.27%; in assay [10] it was 0.42%; in assay [11], 1.21%; in assay [12], 1.01%. Also, the inhibition in [13] was -0.43%; in [14] it was 0.6%; in [15] it was 0.4%; in assay [16], 3.84%; in assay [17], 5.16%; in assay [18], 2.16%. Further, the inhibition in assay [19] stood at 3.62%; in assay [20], 0.67%.
